The list is not random: actives were taken first. Their share in the collection is about 6.3%.
Spn PMK inh: blocks S. pneumoniae phosphomevalonate kinase; purified PMK, PK/LDH-coupled NADH absorbance 340 nm; inhibition, % at 10 µM; actives 0.49% (n = 65,000);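 active means top-ranked compounds by inhibition in the single 10 µM screen, taking a fixed number of the strongest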;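 further: 0% = full reaction with DMSO carrier and 100% = background rate without enzyme reaction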
Fluor 339 460: intrinsic fluorescence of library compounds, ex339/em460 – biochemical, MLSMR library, data from DPM-DC assay, artefact control, profiling panel; compound autofluorescence, ex339/em460 nm, NADH buffer; hits give high values; 1 = no-compound wells, NADH background; fluorescence fold increase at 10 µM; actives 5.5% (n = 65,000); AID 709;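 active means at 10 µM, mean starting fluorescence two-fold or more over control wells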;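 further: signal is the first read of a kinetic run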
Spn DPM-DC inh: inhibitors of Streptococcus pneumoniae diphosphomevalonate decarboxylase; calls only at 10 µM; actives 0.49% (n = 65,000); AID 556; purified DPM-DC, PK/LDH coupled NADH fluorescence;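 active means the 320 compounds with the highest percent inhibition in the single-dose primary screen, excluding strongly autofluorescent ones, cut at about 32% in these data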;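 further: kinetic rate of NADH fluorescence loss reporting ADP formed by the decarboxylase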
Spn MK inh: inhibitors of Streptococcus pneumoniae mevalonate kinase | purified MK, PK/LDH-coupled NADH absorbance 340 nm | inhibition, % at 10 µM | actives 0.48% (n = 65,000);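 active means ranked among the strongest by inhibition in the single 10 µM screen, a fixed top-ranked set picked for dose follow-up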
A340 absorber: absorbance at 340 nm; compound absorbance at 340 nm, fold over control; fold change at 10 µM; 65,000 tested, under 10 active;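 active means at 10 µM dose, initial 340 nm absorbance at least 2 fold that of control wells; inactive means change under 2 fold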;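 further: initial absorbance extrapolated from kinetic A340 decline of NADH oxidation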
NADH coupling: inhibition of NAD/NADH coupling enzymes, library profiling; coupled PK/LDH NADH assays, four targets; actives 0.02% (n = 65,000); IC50, µM (series often up to 10 µM), for the others: at the highest dose inhibition; AID 774;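 active means single-dose screening hits from any of four coupled enzyme assays that gave an IC50 when retested across doses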;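 further: the DPM-DC format reads NADH fluorescence rather than 340 nm absorbance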
* = called active by the depositor; i = inactive; / = not tested or not shown; + = active, no number.

SMILES | Spn PMK inh | Fluor 339 460 | Spn DPM-DC inh | Spn MK inh | A340 absorber | NADH coupling
CCN1C(=O)CC(C(=O)O)SC1=Nc1ccc(OC)cc1 (stereo not drawn) | 24 | 1.1 | i | 0 | 0.99 | 8%
CCOC(=O)c1sc2nc(NC(=O)C3CC3)sc2c1C | 0 | 2* | i | 3 | 1.1 | 8%
COC(=O)Cc1c(C)c2ccc(OC(=O)c3ccco3)cc2oc1=O | 3 | 2.1* | / | 14 | 1.1 | 9%
O=C(NCCCN1CCN(c2cccc(Cl)c2)CC1)C1CCC(=O)N1Cc1ccccc1Cl (stereo not drawn) | 8 | 0.94 | i | 9 | 0.96 | 6%
COc1ccc(CCNc2oc(-c3ccccc3OC)nc2C#N)cc1OC | 15 | 3.9* | / | 14 | 1 | 15%
CC(NC(=O)OCc1ccccc1)C(=O)NCC1CCCO1 (stereo not drawn) | 6 | 1.1 | i | 12 | 0.99 | 9%
COCCn1nnnc1C(C(C)C)N(Cc1cccnc1)Cc1cc2cc(OC)ccc2[nH]c1=O (stereo not drawn) | 14 | 2.4* | i | 11 | 1.1 | 18%
Clc1ccccc1OCCn1ccnc1 | 0 | 1.1 | i | 10 | 1.1 | 3%
COC(=O)CSc1ccc2c(N)c(C(=O)OC)sc2c1 | 15 | 2.5* | i | 1 | 1 | 13%
COc1ccc(S(=O)(=O)N2CCCCC2)cc1C(C)C | 0 | 1.1 | i | 4 | 1 | 2%
CCc1nc(NC2CCCCC2)c(C#N)c2c1COC(C)(C)C2 | 7 | 1.8 | i | 4 | 1 | 4%
CN1CC=C2C(C#N)=C(N)C(C#N)(C#N)[C@H](c3cccc(Cl)c3)C2C1 (stereo partly drawn) | 0 | 1.4 | i | 6 | 1 | 4%
O=C(NCc1ccco1)c1cc2nc(-c3cccs3)cc(C(F)(F)F)n2n1 | 11 | 2.1* | / | 18 | 1.1 | 15%
O=C(NCc1ccccc1)N(Cc1cc2cc3c(cc2[nH]c1=O)OCO3)CC1CCCO1 (stereo not drawn) | 6 | 3.7* | / | 1 | 1.1 | 4%
Nn1c(SCc2nc3ccccn3c2Br)nnc1-c1cccnc1 | 7 | 1.1 | i | 0 | 1 | 2%
NC(=O)c1cc2ccc(O)cc2oc1=Nc1ccccc1 | 8 | 1.9 | i | 7 | 1.1 | 9%
CCOc1ccc(CCNC(=O)C2CCN(c3nn4c(=O)cc(C)nc4s3)CC2)cc1OCC | 16 | 1.1 | i | 0 | 1 | 5%
CC1=CC(c2ccccc2)n2nc(N3C(=O)C4CC=CCC4C3=O)nc2N1 (stereo not drawn) | 12 | 2.3* | / | 2 | 1 | 7%
COc1cc2c(cc1OC)C(c1cc3cc(OC)c(OC)cc3[nH]c1=O)N(C(=O)C1CC1)CC2 (stereo not drawn) | 19 | 2.6* | i | 0 | 1.1 | 11%
CN1CC(=O)NC1=NC(=O)C12CC3CC(CC(C3)C1)C2 | 11 | 0.6 | + | 0 | 1 | 17%
CCc1c(C)sc(NC(=O)c2cc(-c3cc(OC)ccc3OC)on2)c1C#N | 17 | 5.1* | / | 0 | 1.1 | 9%
COc1ccccc1NC(=O)C(C)NS(=O)(=O)c1ccccc1 (stereo not drawn) | 4 | 1.1 | i | 11 | 1 | 6%
N#Cc1c(N)nc(-c2ccccc2)nc1-c1ccccc1 | 11 | 1.1 | i | 2 | 1.1 | 6%
COCCCNC(=O)C1CCN(S(=O)(=O)N(CC(C)C)CC(C)C)CC1 | 8 | 1.1 | i | 1 | 1 | 3%
COCC(=O)N(Cc1cc2cc(OC)ccc2[nH]c1=O)c1ccc(C)cc1 | 16 | 2.1* | / | 1 | 1.1 | 9%
SMILES | Spn PMK inh | Fluor 339 460 | Spn DPM-DC inh | Spn MK inh | A340 absorber | NADH coupling
CCOC(=O)Cc1csc(NC(=O)c2ccc(Br)s2)n1 | 6 | 1.1 | i | 8 | 1.1 | 7%
CCOC(=O)C1CCN(C(=O)Nc2ccc3nc(-c4ccco4)c(-c4ccco4)nc3c2)CC1 | 0 | 1.7 | i | 20 | 1.1 | 15%
CCOc1ccc2nc(C(C)O)[nH]c2c1 (stereo not drawn) | 16 | 1.1 | i | 7 | 1.1 | 15%
N=c1c(C(=O)NCc2ccccc2)cc2c(=O)n3ccccc3nc2n1CCCN1CCOCC1 | 10 | 3.7* | / | 3 | 1 | 7%
O=S(=O)(NCCSc1nnnn1-c1ccccc1)c1cccs1 | 10 | 1.1 | i | 4 | 1 | 8%
COCc1nc(-c2ccc(-c3ccc(C)cc3)nc2OC)no1 | 14 | 1.9 | i | 0 | 1 | 7%
O=C(c1cc2nc3c(c(C(F)(F)F)n2n1)CCc1ccccc1-3)N1CCN2CCCC2C1 (stereo not drawn) | 15 | 1.4 | i | 0 | 1.1 | 5%
COc1ccc(NC(=O)c2oc3ccccc3c2NC(=O)c2ccco2)cc1 | 7 | 1.2 | i | 0 | 1 | 1%
CCOC(=O)CSc1nc(-c2cccs2)nc2c1c(=O)n(C)c(=O)n2C | 3 | 1.7 | i | 0 | 1.1 | 5%
c1ccc(CCn2nnnc2C(c2cccs2)N2CCOCC2)cc1 (stereo not drawn) | 25* | 1.1 | i | 0 | 1 | 3%
COc1ccccc1C(c1nnnn1C(C)(C)C)N1CCN(Cc2ccncc2)CC1 (stereo not drawn) | 27* | 0.79 | i | 0 | 1 | 16%
COc1ccc2oc(=O)c(C(=O)NCC3CCCO3)cc2c1 (stereo not drawn) | 7 | 5.1* | / | 9 | 1 | 8%
CCOc1ccc2[nH]c3c(N4CCN(c5ccccn5)CC4)ncnc3c2c1 | 2 | 2.7* | i | 6 | 1 | 3%
Cc1ccccc1OCc1nnc2c3cnn(C)c3ncn12 | 6 | 1.1 | i | 1 | 1 | 2%
COc1ccc(C2C3=C(CC(C)(C)CC3=O)Nc3n[nH]c(C)c32)cc1 (stereo not drawn) | 0 | 2.3* | / | 4 | 1.1 | 2%
CCn1c2ccccc2c2nnc(SCC(=O)NC(C(=O)OC)C(C)C)nc21 (stereo not drawn) | 13 | 1.1 | i | 9 | 1 | 7%
Cc1ccc(NC(=O)COC(=O)C2CC2C)c(S(=O)(=O)N2CCCCC2)c1 (stereo not drawn) | 15 | 1.1 | i | 6 | 0.99 | 7%
CCOC(=O)N1CC=C2C(C#N)=C(N)C(C#N)(C#N)[C@H](c3ccsc3)[C@H]2C1 | 19 | 1.7 | i | 13 | 1 | 12%
CCCOc1ccccc1C1C(C(=O)OC)=CN(C(C)C)C=C1C(=O)OC | 7 | 3.9* | / | 9 | 1.1 | 8%
c1ccc(Cn2c(-c3ccco3)nc3nc4ccccc4nc32)cc1 | 15 | 3.7* | / | 9 | 1.1 | 12%
CC(=O)NC(Cc1ccccc1C)C(=O)NC1CCN(c2c3c(nc4ncnn24)CCC3)CC1 (stereo not drawn) | 14 | 1.1 | i | 4 | 1 | 6%
COc1ccc2nc3oc(C(=O)NC4CCN(Cc5ccccc5)CC4)cc3cc2c1 | 10 | 3.4* | / | 3 | 1 | 15%
OCCN(CCO)c1ncnc2c1sc1nc(N3CCOCC3)c3c(c12)CCCC3 | 3 | 1.5 | i | 0 | 1.1 | 6%
CCOCCCn1c(=N)c(C(=O)NCc2ccc3c(c2)OCO3)cc2c(=O)n3ccccc3nc21 | 10 | 1.5 | i | 1 | 1.1 | 4%
